Compound activity deposited in PubChem BioAssay by National Center for Advancing Translational Sciences (NCATS).
Compounds with a hit are over-represented: about 20% of the library has one in this group of screens.
Cycloheximide cs: affects cycloheximide protein synthesis inhibition readout, counter-screen | cell reporter, cycloheximide protein synthesis inhibition counterscreen | max response, % | hit rate 12% among 300,000 | AID 2314; in the data active means max response mostly above about 13%, no sharp cut-off; inactive means mostly below about 14%; further: read at 38.3 µM for the half of the compounds with a filed dose; 0% is about no effect
HCMV antiviral: blocks human cytomegalovirus replication; activity change, negative = inhibition, % at 57.5 µM; AID 1259415; hit rate 4.5% among 410,000; HFF cells, HCMV-luciferase reporter, 72 h; stronger effect = lower value; in the data active means activity change below about -60%; inconclusive means no clear call, values can overlap the other calls; inactive means above about -39%; further: on the % scale 0 is the no-effect control and ±100 the full control effect
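Inhibition of viral replication was scored as loss of reporter luminescence in HFFs infected with HCMV-luciferase (MOI 1 PFU/cell) for 72 h; compounds tested at 2 doses, normalized to buffer and Salinomycin controls.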
Pf growth 48h: P. falciparum growth inhibition at 48 hours (one generation) | P. falciparum luciferase growth in erythrocytes, 48 h | Potency, µM (titrated, usually from 28.7 µM), for inactives: at the top dose activity change, negative = inhibition, actives largely listed as inhibitors | hit rate 5.9% among 310,000; further: potency means the concentration at half of the fitted maximal effect; on the % scale 0 is the no-effect control and ±100 the full control effect
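Firefly luciferase activity from engineered P. falciparum reports growth; inhibitors lower the luminescent signal. Cultures contained 2% hematocrit erythrocytes at 0.1% final parasitemia.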
Shiga inhibitor: Shiga toxin inhibition | Vero cells, Shiga toxin protein synthesis inhibition reporter | inhibition, % at 38.7 µM | hit rate 9.2% among 290,000 | AID 2315; in the data active means inhibition mostly above about 28%, no sharp cut-off; inactive means mostly below about 43%; further: 0% is about no effect
Pf growth 96h: inhibits malaria parasite growth, 96 h; P. falciparum luciferase reporter growth, 96 h; Potency, µM (top dose mostly 28.7 µM), for inactives: at the top dose activity change, negative = inhibition, most hits filed as inhibitors; hit rate 6.9% among 320,000; AID 504834; further: potency means the concentration at half of the fitted maximal effect; on the % scale 0 is the no-effect control and ±100 the full control effect
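Two-generation exposure (96 h) targets delayed-death phenotype. Reporter parasites carrying integrated firefly luciferase, in red cells at 2% hematocrit and 0.05% parasitemia final, kept at 37 C, 5% CO2; luminescence loss indicates inhibition.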
* = called active by the depositor; i = inactive; ? = inconclusive; / = no result given; ! = not active in a repeat; [ ] = another dose, or the depositor's remark. Unless noted, the call rests on the fitted dose curve; in most records, active means well fitted inhibition curve with a large enough effect; inconclusive means small, poorly fitted or top-dose-only effect, or another doubt; inactive means no such curve, though single readings can be large or run the other way.

SMILES	Cycloheximide cs	HCMV antiviral	Pf growth 48h	Shiga inhibitor	Pf growth 96h
CCCN(C(=O)NCc1noc2ccc(C)cc12)c1ccc(Cl)c(Cl)c1	/	-14	/	/	/
COc1ccc(CNC(=O)c2cc3cccc4c3n2CC(C)S4)c(OC)c1 (configuration not stated)	/	0	/	/	/
CCc1cc2c(cc3c(=O)n(CC(=O)N4CCCCC4)ncn32)s1	/	-38	/	/	/
CCc1nnc(NC(=O)c2nc(S(=O)(=O)Cc3ccc(C)cc3)ncc2Cl)s1	57*	-101*	6%	78*	?
Cc1cc(C)cc(CC2CC(=O)N(c3nc(C)cc(C)n3)C2=O)c1 (configuration not stated)	27*	52	21%	51*	-1%
N#Cc1cccc(NC(=O)Cn2c3[n+](c4ccc(C(F)(F)F)cc42)CCCCC3)c1	-1	?	5.2µM*	-1	0.83µM*
CCN1C(=O)c2ccccc2S(=O)(=O)c2ccc(C(=O)NC(C)C)cc21	-2	-15	0%[0.00184 µM]	-7	?
Cc1ccc(CN2CCN(Cc3cnc(C)[nH]3)CC2CCO)cc1 (configuration not stated)	0	-12	-7%	-10	12µM*
Cc1n[nH]c2ccc([N+](=O)[O-])cc2c1=O	/	-32	/	/	/
Cc1ccc(NC(=O)CS(=O)(=O)c2nc(-c3ccc(C)cc3)cn2-c2ccc(C)cc2)cc1	/	50	/	/	/
COCCCNC(=O)CCc1nc2cccnc2n1Cc1ccccc1	-5	-17	31%	-11	8.3µM*
CCc1ccc(CNC(=O)CCc2nnc(Cc3cccc(C(F)(F)F)c3)o2)nc1	0	9	0%	11	-6%
COc1ccc(/C=C/C(=O)OCC(=O)c2c(C)[nH]c3ccccc23)cc1OC	1	1	?	-12	?
CCCCCC1C(=O)C[C@@H]2CCN3C(=O)CCC[C@H]1[C@H]23 (some centres not stated)	0	11	/	i	/
CC1(C)NC(=O)N(CC(O)CN(c2ccccc2)S(=O)(=O)c2ccc([N+](=O)[O-])cc2)C1=O (configuration not stated)	-3	8	2%	-3	73%
Cc1ccc(N=Nc2c(N)n[nH]c2N)cc1	41*	46	91%	49*	-66%
CC(C)C[C@@H](CSc1ccccc1)N1CCN(C)CCC1=O	18*	30	21%	24	-29%
COc1ccccc1-c1nc(-c2ccc(Br)cc2)no1	30*	178	/	25	232%
Cc1c(CBr)[n+](=O)c2c(n1[O-])C(Br)CCC2Br (configuration not stated)	14*	80	-1%	17	2%
OC(COc1ccc(Cl)cc1)CN1C2=NCCCN2c2ccccc21 (configuration not stated)	-7	12	5.2µM*	-17	?
O=C(CSc1nc2ccccc2c(=O)[nH]1)Nc1ccc(S(=O)(=O)N2CCCC2)cc1	-5	-19	-16%	8	2.3µM*
Cc1ccc(-c2cc3nc(-c4ccccc4)cc(C(F)(F)F)n3n2)cc1	/	-5	/	/	/
CC1(C)CC(=O)C(C(N)=NC(=O)c2ccc([N+](=O)[O-])cc2)=C(O)C1	18*	-8	31%	62	42%
Cc1ccc(C)c(N2C(=O)CC(Cc3ccccc3)C2=O)c1 (configuration not stated)	-1	29	2%	-2	15µM*
CC(=O)N1CCN(C(=O)CSc2nc3c(cnn3-c3ccccc3)c(=O)[nH]2)CC1	38*	22	0%	78*	5%[5.75 µM]
SMILES	Cycloheximide cs	HCMV antiviral	Pf growth 48h	Shiga inhibitor	Pf growth 96h
O=C(Nc1cccc(Cl)c1)Nc1nnc([C@H]2C[C@H](O)[C@@H](CO)O2)s1	/	3	/	/	/
CCNC(=O)Cn1c(=O)c2c(ncn2Cc2ccccc2)n(Cc2ccccc2)c1=O	-4	-16	?	-12	1µM*
O=[N+]([O-])c1ccc(Cl)c(/C=N/NC(=S)Nc2ccccc2)c1	1	94	?	-12	?
Nc1ccc(C#Cc2ccc3sc4ccccc4c(=O)c3c2)cc1	/	42	/	/	/
CCOc1ccccc1N(CC)C(=O)c1noc2c1COc1ccc(C)cc1-2	/	-4	/	/	/
CCC(=O)N1CCc2cc(S(=O)(=O)Nc3ccccc3C)ccc21	11	3	2%	28	0.93µM*
COc1cc(OC)c2c(C)cc(=O)oc2c1C(CCN1CCOCC1)c1ccc(N(C)C)cc1 (configuration not stated)	-6	-25	10µM*	-14	?
CC(C)Cn1c(=O)[nH]c(=O)c2c(C(F)(F)F)cc(-c3ccccc3)nc21	0	20	?	3	8.3µM*
Cc1noc2ncnc(Sc3c(Cl)cccc3Cl)c12	-1	16	/	-16	2.3µM*
CCOc1ccc(NC(=O)N2CCN(c3nc4ccccc4s3)CC2)cc1	1	?	?	23	/
COc1cccc(-n2cc(CN(C)Cc3nc(Cc4cccc(F)c4)no3)cn2)c1	6	11	1%	14	?
CCN1CCN(c2cc(C)c3cc(NC(=O)c4cccnc4Cl)ccc3n2)CC1	1	34	/	-3	/
COc1cccc(CNC23CC4CC(CC(C4)C2)C3)c1OCc1ccccc1	-4	?	10µM*	-4	-15%
C=CCc1ccc(OCCn2nnc3ccccc32)c(OC)c1	50*	63	28%	53*	?
COC1=CC(=O)c2c(ccc3ncnc(N)c23)C1=O	/	-99*	/	/	/
O=C(COc1ncnc2cc(Cl)ccc12)c1ccccc1	45*	15	21%	98*	49%
Cc1nc(NC(=O)COC(=O)C2CC2C)c(Cl)cc1Cl (configuration not stated)	/	-17	/	/	/
COc1ccccc1NC(=O)O/N=C(\N)c1ccccc1	10	-36	8%	24	-3%
O=C(NCc1ccco1)/C(=C/c1ccc(Cl)cc1)NC(=O)c1ccco1	-2	38	41%	-16	9%
CCOc1ccc(C(=O)NCCc2ccc3c(c2)OCCO3)cc1	9	-3	4%	21	50%
Cc1ccc(NC(=O)c2cnc3sc(N4CCOCC4)nn3c2=O)cc1N(C)C	/	-2	/	/	/
CCN(CC)c1ccc2ccc(=O)oc2c1	12	-10	-34%	16	9.3µM*
C=CCC1(CC=C)CCCN1C(=O)C1CCC(=O)N(Cc2ccc(Cl)cc2)C1 (configuration not stated)	/	-8	/	/	/
CCCCN(CC)C(=O)c1cc2c(=O)n3cccc(C)c3nc2s1	12	51	/	17	3%
COc1cc(S(=O)(=O)Nc2ccc3nc(C)sc3c2)ccc1NC(C)=O	/	-88*	-27%	/	?
CCCN1CCC(=O)N(CCSc2ccc(NC(C)=O)cc2)CC1	64*!	8	141%	108*!	14%
Cc1ccccc1-c1nnc(SCC(=O)Nc2cccc(C)c2C)o1	-3	21	60%	12	/
COc1ccccc1C(=O)NCCC(=O)Nc1ccc(OC(F)(F)F)cc1	-2	22	?	-12	-11%
CC1CC(C)CN(C(=O)c2cc(-c3ccncc3)nc3ccccc23)C1 (configuration not stated)	/	8	9.3µM*	/	?
COc1ccc(NC(=O)C(=O)NCCO)cc1Cl	1	21	8%	15	20%
